Measurements from PubChem BioAssay AID493175 (National Center for Advancing Translational Sciences (NCATS), 2011).
Records with an inconclusive call do not appear. The source made the active and inactive calls. The call rests on the fitted dose curve; in most records, active means well fitted curve in the direction sought with a large enough effect; inconclusive means small, poorly fitted or top-dose-only effect, or another doubt; inactive means no such curve, though single readings can be large or run the other way.

These compounds were tested against Luciferin 4-monooxygenase (Photinus pyralis) (UniProt P08659) (assay: miR-21 counterscreen using purified firefly luciferase). Conditions: purified P. pyralis luciferase, luminescence; series mostly up to 57.5 µM.
Chain of Luciferin 4-monooxygenase (Photinus pyralis) (P08659 whole entry, looked up): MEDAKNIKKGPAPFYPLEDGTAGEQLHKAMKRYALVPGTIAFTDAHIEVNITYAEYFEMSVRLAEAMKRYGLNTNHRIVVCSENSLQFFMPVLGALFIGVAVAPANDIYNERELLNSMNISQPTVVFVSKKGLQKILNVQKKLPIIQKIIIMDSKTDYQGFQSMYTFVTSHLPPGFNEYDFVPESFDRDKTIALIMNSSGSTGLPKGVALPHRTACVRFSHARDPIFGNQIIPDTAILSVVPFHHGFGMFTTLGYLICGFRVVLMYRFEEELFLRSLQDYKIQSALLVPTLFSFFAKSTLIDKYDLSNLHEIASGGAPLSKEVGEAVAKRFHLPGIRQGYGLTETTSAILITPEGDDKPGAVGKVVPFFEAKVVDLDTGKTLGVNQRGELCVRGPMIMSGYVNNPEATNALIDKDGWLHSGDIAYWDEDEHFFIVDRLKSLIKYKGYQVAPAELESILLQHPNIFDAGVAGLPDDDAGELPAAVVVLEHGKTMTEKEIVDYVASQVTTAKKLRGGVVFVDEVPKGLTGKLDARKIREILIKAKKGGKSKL
Excerpt: MLPCN Grant: 1 R21 NS059478-01 Assay Provider: Qihong Huang, The Wistar Institute NCGC Assay Overview: MicroRNAs (miRNAs) are endogenously encoded small (~20-25 nucleotides), nonprotein-coding RNAs that are involved in post-transcriptional repression of target messenger RNAs (mRNAs) (Le and Hannon, 2004). Estimated to be involved in the regulation of 30% of all protein-coding mRNAs (Filipowicz et al., 2008), miRNAs play a significant role in many biological processes including cellular differentiation and tissue development (Ghildiyal and Zamore, 2009). […] Compounds active in the miR-21 FLuc assay were clustered using Leadscope and active chemical series were prioritized based on chemical properties, potential for medicinal chemistry optimization, and SAR. Within each chemical series, representative compounds were re-acquired to test for activity in a secondary assay based on the quality of their CRC, efficacy, and potency. This secondary assay to determine if compounds active in the miR-21 FLuc assay were just luciferase inhibitors. Compounds found active in both the miR-21 FLuc and purified FLuc assays are considered as false positives. Keywords: NIH Roadmap, MLPCN, MLSMR, qHTS, miR-21, firefly luciferase, FLuc, miRNA.
NCGC Assay Protocol Summary: Reagents: 50mM Tris acetate, pH 7.5; 10mM Mg acetate; 10uM D-luciferin (Sigma #L9504); 10uM ATP; 0.01% Tween-20; 0.05% BSA; 10nM P. pyralis luciferase (Sigma #L9506) Control compounds used were two known firefly luciferase inhibitors (compounds (2) and (5) in Auld et al., 2010), and DMSO. Assay Summary: Three microliters containing firefly luciferase substrates in buffer (final concentrations: 50mM Tris acetate, pH 7.5, 10mM Mg acetate, 0.01% Tween-20, 0.05% BSA, 10uM D-luciferin, and 10uM ATP) are dispensed into each well of a Greiner white, solid-bottom 1536-well format plate using a flying reagent dispenser (FRD). These assay plates were then treated with 23nL of compound or DMSO using a Kalypsys pin tool, which allows for delivery of a 6-point interplate titration of each compound to the assay plate (quantitative HTS), with a final compound concentrations ranging from approximately 60 µM to 7pM. One microliter of firefly luciferase in […] Tris-acetate buffer was then delivered by FRD to each well for a final enzyme concentration of 10nM. Luciferase activity was then measured using a ViewLux CCD imager (PerkinElmer), with an average exposure time of 2-30 seconds (2X binning, medium/high gain).

| SMILES | outcome |
| --- | --- |
| COc1ccc(NCc2cccn2-c2nnc(N3CCC(C)CC3)s2)c(OC)c1 | inactive |
| Nc1c(C(=O)Nc2ccccc2Br)sc2nc(-c3cccs3)ccc12 | inactive |
| Cc1cc(C)c2c(N)c(C(=O)Nc3ccccc3F)sc2n1 | inactive |
| O=C(CSc1nnc(-c2ccncc2)o1)Nc1nncs1 | inactive |
| CCC(C)S(=O)(=O)c1oc(-c2cccs2)nc1S(=O)(=O)c1ccccc1 (stereo not given) | inactive |
| CCC(Oc1ccccc1F)C(=O)N1CCC(c2nc3ccccc3s2)CC1 (stereo not given) | inactive |
| COc1ccc(NC(=O)CSc2nc(SC)ns2)c(OC)c1 | inactive |
| COc1ccccc1NC(=O)C/C(C)=N/NC(=O)c1ccccn1 | inactive |
| CC(C)COc1ccc(C(=O)Nc2cc(-c3ccccc3)no2)cc1 | inactive |
| COc1ccc(NC(=O)CSc2nnc(-c3cccs3)o2)cc1 | inactive |
| Cc1nnc(SCc2nc(N)nc(Nc3ccccc3)n2)s1 | inactive |
| Cc1cccc(N2CCN(c3ncnc4onc(C)c34)CC2C)c1 (stereo not given) | inactive |
| Cc1ccc2c(C)c(C(=O)N(C)C(C)c3ccncn3)oc2c1C (stereo not given) | inactive |
| Nc1c(-c2nc(-c3ccccc3Cl)no2)nnn1-c1ccccc1F | inactive |
| COc1ccc(-c2nnc(SCC(=O)Nc3cccc(F)c3)s2)cc1 | inactive |
| Cc1c(-c2nsc(NC(=O)c3cccs3)n2)nnn1-c1ccc(Cl)cc1 | inactive |
| Cc1ccc(-c2nc(NCc3ccco3)n(S(C)(=O)=O)n2)cc1 | inactive |
| CC(C)S(=O)(=O)c1oc(-c2cccs2)nc1S(=O)(=O)c1ccc(F)cc1 | inactive |
| C/C(=N\NC(=O)c1cccs1)c1ccncc1 | inactive |
| O=S(=O)(c1ccc(F)cc1)n1ccc(-c2cnc(-c3ccccc3)s2)n1 | inactive |

| SMILES | outcome |
| --- | --- |
| COc1ccccc1NC(=O)c1sc2nc3c(cc2c1N)CN(Cc1ccccc1)CC3 | inactive |
| COc1ccc(-c2csc(NC(=O)COC(=O)c3ccc(Br)o3)n2)cc1 | inactive |
| COc1ccc(CNc2n[nH]c(-c3ccco3)n2)cc1OC | inactive |
| O=C(Nc1nnc(S(=O)(=O)N2CCCC2)s1)c1ccc(F)cc1 | inactive |
| O=C(CSc1nnc(-c2ccccn2)o1)Nc1cccc(Cl)c1 | inactive |
| Cc1c(-c2nc(-c3ccc(C(F)(F)F)cc3)no2)n(C)oc1=O | inactive |
| O=C(Nc1ccc(-c2nc3ccccc3[nH]2)cc1)c1ccc2c(c1)OCO2 | inactive |
| Cc1ccc(SCC(=O)Nc2ccc3oc(-c4ccc(F)cc4)nc3c2)cc1 | inactive |
| COc1ccc(-n2nnc(-c3nc(-c4cccs4)no3)c2N)cc1OC | inactive |
| CC(=O)c1cnc2nc(SCc3ccccc3)nn2c1C | inactive |
| CN(C(=O)CSc1nnc(-c2ccccc2F)o1)C1CCCCC1 | inactive |
| COc1ccc(NC(=O)c2ncn(-c3ccccc3)n2)cc1Cl | inactive |
| CS(=O)(=O)c1ncc(Cl)c(C(=O)N2CCN(c3cccc(Cl)c3)CC2)n1 | inactive |
| CC(C)S(=O)(=O)c1oc(-c2ccc(F)cc2)nc1S(=O)(=O)c1ccc(F)cc1 | inactive |
| Cc1ccc(C(=O)Nc2ccc3c(c2)N(C)C(=O)c2ccccc2S3)cc1F | inactive |
| CCS(=O)(=O)c1oc(-c2ccc(F)cc2)nc1S(=O)(=O)c1ccccc1 | inactive |
| CCc1nonc1NC(=O)c1oc2ccc(C)cc2c1C | inactive |
| COc1nc(Nc2cccc(C(F)(F)F)c2)nc(OC)n1 | inactive |
| CCc1nonc1NC(=O)c1oc2cc(C)c(C)cc2c1C | inactive |
| Cc1ccc(-n2nnc(-c3nc(-c4cccs4)no3)c2N)cc1C | inactive |
